Holding throughout (test): NCI-60 one-dose screen, 48 h (100 = growth as untreated, 0 = no growth, -100 = all killed)
One test deals with 786-0 renal. The note with it: 10 µM unless noted.
Another test has as its system DU-145 prostate. The settings on record: 10 µM unless noted.
The subject of the next test is MDA-MB-231 breast. The note with it: 10 µM unless noted.
For the next test, the system named is SF-268 CNS. The note with it: 10 µM unless noted.
A further test concerns SF-539 CNS. The settings on record: 10 µM unless noted.
In another test the test system is M14 melanoma. The note with it: 10 µM unless noted.
The next test deals with HCT-15 colon. The settings on record: 10 µM.
Another test relates to SNB-19 CNS. The note with it: 10 µM unless noted.
The next test deals with UACC-62 melanoma. The settings on record: 10 µM unless noted.
For the next test, the system named is SN12C renal. The note with it: 10 µM unless noted.
A further test relates to ACHN renal. The note with it: 10 µM unless noted.
A further test concerns MOLT-4 leukemia. The note with it: 10 µM.
For a further test, the system named is OVCAR-8 ovarian. The settings on record: 10 µM unless noted.
A further test has as its system SK-OV-3 ovarian. The note with it: 10 µM unless noted.
The next test deals with NCI/ADR-RES ovarian. The note with it: 10 µM unless noted.
For another test, the system named is T-47D breast. The note with it: 10 µM unless noted.
A further test concerns MDA-MB-435 melanoma. The settings on record: 10 µM unless noted.
For another test, the system named is SW-620 colon. The note with it: 10 µM unless noted.
The next test deals with HCT-116 colon. The settings on record: 10 µM unless noted.
The next test has as its system KM12 colon. The note with it: 10 µM unless noted.

Compounds without any hit were thinned out: in the full panel of roughly 83,000, 20% have a hit.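 Cell lines were cultured in 96-well plates, exposed to a single compound concentration, and assessed for percent growth 48 hours later.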 Calls of active or inactive are those of the source. The calls were made as follows: active = growth percent below 10; inactive = the rest.

Turning to `NC(=O)C(Cl)Cl`, the growth with 786-0 renal is 107% (inactive); with DU-145 prostate, 108% (inactive); with MDA-MB-231 breast it was 111% (inactive); in the test on SF-268 CNS, 102% (inactive); with SF-539 CNS, 107% (inactive); in the test with M14 melanoma, 112% (inactive). In addition, the growth with HCT-15 colon was 97.6% (inactive); in the test on SNB-19 CNS, 99.2% (inactive); in the test on UACC-62 melanoma, 105% (inactive); in the test on SN12C renal, 104% (inactive); in the test on ACHN renal, 104% (inactive); with MOLT-4 leukemia, 109% (inactive). Moreover, the growth was 99.9% (inactive) in the test on OVCAR-8 ovarian; 109% (inactive) with SK-OV-3 ovarian; 114% (inactive) in the test on NCI/ADR-RES ovarian; 103% (inactive) in the test with T-47D breast; 103% (inactive) in the test on MDA-MB-435 melanoma; 113% (inactive) in the test with SW-620 colon. In addition, the growth in the test on HCT-116 colon was 107% (inactive); in the test on KM12 colon, 110% (inactive).
On to `CCN1CC2(CN(CC)C1=S)C(=O)NC(=O)NC2=O`, for which the growth with 786-0 renal was 90.3% (inactive); in the test on DU-145 prostate, 97.6% (inactive); in the test with MDA-MB-231 breast, 110% (inactive); with SF-268 CNS it was 95.1% (inactive); in the test on SF-539 CNS, 107% (inactive); with M14 melanoma it was 88.9% (inactive). The growth with HCT-15 colon was 99.9% (inactive); in the test with SNB-19 CNS, 107% (inactive); in the test on UACC-62 melanoma, 101% (inactive); in the test with SN12C renal, 107% (inactive); in the test on ACHN renal, 99% (inactive); in the test with MOLT-4 leukemia, 107% (inactive). The growth in the test with OVCAR-8 ovarian was 101% (inactive); in the test with SK-OV-3 ovarian, 97.4% (inactive); with NCI/ADR-RES ovarian it was 97.4% (inactive); in the test on T-47D breast, 90.4% (inactive); in the test on MDA-MB-435 melanoma, 103% (inactive); in the test on SW-620 colon, 97.4% (inactive). The growth in the test with HCT-116 colon was 97.3% (inactive); with KM12 colon it was 94.1% (inactive).
In the case of `CC(=O)O[C@@H]1C2=C(C)C3(CC3)[C@@](C)(O)C(=O)C2=C[C@@]1(C)CO`, the growth is 0.386% (active) in the test on 786-0 renal; 5.53% (active) in the test with DU-145 prostate; -2.64% (active) in the test with MDA-MB-231 breast; 6.35% (active) with SF-268 CNS; -33.1% (active) in the test with SF-539 CNS; -48.6% (active) in the test on M14 melanoma. Moreover, the growth with HCT-15 colon was 0.741% (active); in the test with SNB-19 CNS, 7.37% (active); in the test with UACC-62 melanoma it was -69.8% (active); with SN12C renal it was 12.4% (inactive); with ACHN renal, -6.63% (active); with MOLT-4 leukemia, 5.2% (active). Also, the growth in the test on OVCAR-8 ovarian was 7.82% (active); in the test on NCI/ADR-RES ovarian, -5.59% (active); in the test on T-47D breast it was 7.72% (active); in the test on MDA-MB-435 melanoma it was -85% (active); in the test with SW-620 colon it was 4.27% (active); in the test with HCT-116 colon it was 6.86% (active). Further, the growth with KM12 colon was 0.46% (active).
In the case of `CCCCNCCc1ccccn1`, the growth is 97.6% (inactive) in the test with 786-0 renal; 113% (inactive) with DU-145 prostate; 114% (inactive) in the test on MDA-MB-231 breast; 107% (inactive) in the test with SF-268 CNS; 109% (inactive) in the test with SF-539 CNS; 99.6% (inactive) in the test with M14 melanoma. In addition, the growth with HCT-15 colon was 102% (inactive); in the test on SNB-19 CNS, 113% (inactive); in the test with UACC-62 melanoma, 109% (inactive); in the test on SN12C renal it was 112% (inactive); in the test with ACHN renal it was 101% (inactive); in the test with MOLT-4 leukemia, 97.5% (inactive). Besides, the growth with OVCAR-8 ovarian was 102% (inactive); in the test on SK-OV-3 ovarian, 119% (inactive); with NCI/ADR-RES ovarian, 105% (inactive); in the test on T-47D breast it was 97.2% (inactive); in the test with MDA-MB-435 melanoma it was 109% (inactive); in the test on SW-620 colon it was 103% (inactive). Further, the growth with HCT-116 colon and in the test on KM12 colon was 102% (inactive) throughout.
As for `CC(C)(C)[Si](C)(C)OC1[C@@H](O[Si](C)(C)C(C)(C)C)[C@@H](CNC(=O)NC(=O)CF)O[C@H]1n1cnc2c(NC(=O)Nc3ccccc3)ncnc21` (stereo partly drawn), the growth is 61.4% (inactive) in the test on 786-0 renal; 47.6% (inactive) in the test on DU-145 prostate; 85.9% (inactive) in the test with MDA-MB-231 breast; 26.6% (inactive) with SF-268 CNS; 92.6% (inactive) with SF-539 CNS; 73.2% (inactive) in the test on M14 melanoma. Also, the growth with HCT-15 colon is 80.7% (inactive); in the test with UACC-62 melanoma it was 76.6% (inactive); with SN12C renal, 44.3% (inactive); in the test with ACHN renal, 71.8% (inactive); in the test on MOLT-4 leukemia, -13.4% (active); with OVCAR-8 ovarian, 51.4% (inactive). Moreover, the growth is 89.3% (inactive) in the test with SK-OV-3 ovarian; 71% (inactive) in the test on NCI/ADR-RES ovarian; 71.9% (inactive) with T-47D breast; 70.5% (inactive) in the test with MDA-MB-435 melanoma; 33.8% (inactive) in the test with SW-620 colon; 21.3% (inactive) with HCT-116 colon. In the test on KM12 colon, the growth is 28.5% (inactive).
As for `COc1cc(C2CC(=O)Nc3nc(N)[se]c32)c(OC)c2c1OCO2` (stereo not drawn), the growth in the test with 786-0 renal is 105% (inactive); in the test on DU-145 prostate, 103% (inactive); with MDA-MB-231 breast, 96.3% (inactive); with SF-268 CNS, 107% (inactive); in the test with SF-539 CNS, 91% (inactive); in the test with M14 melanoma, 85.1% (inactive). Besides, the growth is 101% (inactive) in the test on HCT-15 colon; 51.9% (inactive) in the test with SNB-19 CNS; 99.3% (inactive) in the test on UACC-62 melanoma; 97.3% (inactive) in the test on SN12C renal; 99.1% (inactive) with ACHN renal; 117% (inactive) in the test with MOLT-4 leukemia. The growth is 104% (inactive) with OVCAR-8 ovarian; 78.3% (inactive) with SK-OV-3 ovarian; 109% (inactive) in the test on NCI/ADR-RES ovarian; 89% (inactive) in the test with T-47D breast; 99% (inactive) with MDA-MB-435 melanoma; 110% (inactive) with SW-620 colon. Besides, the growth with HCT-116 colon was 65.7% (inactive); with KM12 colon it was 70.3% (inactive).
As for `Cn1cnnc1[S-].[Au+].c1ccc([PH+](c2ccccc2)c2ccccc2)cc1`, the growth in the test with 786-0 renal was 1.78% (active); with DU-145 prostate, 33.6% (inactive); with MDA-MB-231 breast it was 30.3% (inactive); with SF-268 CNS, 12.5% (inactive); with SF-539 CNS, 15.4% (inactive); in the test with M14 melanoma it was -11.9% (active). Also, the growth is -67.4% (active) in the test with HCT-15 colon; 11.4% (inactive) in the test with SNB-19 CNS; -15.1% (active) with UACC-62 melanoma; 15.9% (inactive) with SN12C renal; -42.3% (active) with ACHN renal; -9.25% (active) in the test with MOLT-4 leukemia. Also, the growth with OVCAR-8 ovarian is 20.3% (inactive); in the test on NCI/ADR-RES ovarian, 69.5% (inactive); with T-47D breast, -16.6% (active); in the test with MDA-MB-435 melanoma, 11.1% (inactive); in the test with SW-620 colon, -49.3% (active); with HCT-116 colon it was 3.71% (active). Besides, the growth in the test with KM12 colon is 58.3% (inactive).
Turning to `CCCCOC(=O)c1ccccc1C(=O)O.CCCCOC(=O)c1ccccc1C(=O)O.[Cu+2]`, the growth in the test on 786-0 renal is 106% (inactive); in the test with DU-145 prostate, 113% (inactive); in the test on MDA-MB-231 breast it was 124% (inactive); in the test with SF-268 CNS it was 120% (inactive); with SF-539 CNS, 111% (inactive); in the test on M14 melanoma, 101% (inactive). The growth in the test with HCT-15 colon is 112% (inactive); with SNB-19 CNS it was 131% (inactive); with UACC-62 melanoma, 111% (inactive); in the test with SN12C renal, 113% (inactive); in the test on ACHN renal it was 112% (inactive); in the test with MOLT-4 leukemia it was 96.8% (inactive). Also, the growth in the test with OVCAR-8 ovarian was 108% (inactive); with SK-OV-3 ovarian, 93.4% (inactive); in the test on NCI/ADR-RES ovarian, 111% (inactive); in the test on T-47D breast, 104% (inactive); in the test on MDA-MB-435 melanoma, 105% (inactive); in the test with SW-620 colon, 98.8% (inactive). Besides, the results for the growth with HCT-116 colon and in the test on KM12 colon were 102% (inactive) and 105% (inactive), respectively.
Regarding `CO[C@@H]1[C@H](OC(=O)NC(=O)CCl)CC[C@]2(CO2)[C@H]1[C@@]1(C)O[C@@H]1CC=C(C)C`, the growth is 70.4% (inactive) in the test with 786-0 renal; 59.8% (inactive) in the test on DU-145 prostate; 79.9% (inactive) with MDA-MB-231 breast; 71.5% (inactive) in the test with SF-268 CNS; 87.6% (inactive) in the test on SF-539 CNS; 62% (inactive) with M14 melanoma. Also, the growth in the test with HCT-15 colon is 30% (inactive); in the test on SNB-19 CNS, 48.6% (inactive); in the test with UACC-62 melanoma, 63.5% (inactive); in the test with SN12C renal, 72.3% (inactive); with ACHN renal, 60.7% (inactive); in the test with MOLT-4 leukemia, 63% (inactive). Also, the growth is 93.7% (inactive) with SK-OV-3 ovarian; 75.9% (inactive) in the test on NCI/ADR-RES ovarian; 64.6% (inactive) in the test on T-47D breast; 62.6% (inactive) with MDA-MB-435 melanoma; 49.4% (inactive) with SW-620 colon; 43.8% (inactive) in the test on HCT-116 colon. For the same compound, the growth in the test on KM12 colon is 36.3% (inactive).
Take `O=[N+]([O-])c1ccc(F)c([N+](=O)[O-])c1F`: the growth is 115% (inactive) with DU-145 prostate; 113% (inactive) with MDA-MB-231 breast; 103% (inactive) in the test on SF-268 CNS; 105% (inactive) in the test on SF-539 CNS; 116% (inactive) in the test with HCT-15 colon; 115% (inactive) in the test on SNB-19 CNS. The growth with UACC-62 melanoma is 107% (inactive); in the test on SN12C renal, 103% (inactive); with ACHN renal, 113% (inactive); with MOLT-4 leukemia, 58% (inactive); with OVCAR-8 ovarian it was 104% (inactive); in the test with SK-OV-3 ovarian, 105% (inactive). For the same compound, the growth in the test with NCI/ADR-RES ovarian was 109% (inactive); in the test with T-47D breast it was 96.6% (inactive); in the test on MDA-MB-435 melanoma, 103% (inactive); in the test with SW-620 colon, 88.2% (inactive); in the test on KM12 colon it was 94.1% (inactive).
